{"source": "the supplement of paper PMC6555819", "data": [{"test_system": "THRa:RXRa (NR concentration 90 nM, RXRa partner concentration 90 nM)", "test": "PBM binding z-score (relative to random genomic background probes); higher = stronger binding; sequences stand for … in GC…GCGATTGACAGCGTAGAATGAAGG", "how_it_was_run": "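Custom Agilent 4×180K protein-binding microarrays carried double-stranded probes, each with a 34-nt variable region. These regions held direct-repeat seeds, single-nucleotide variants, half-site ablations and random human genomic background sequences. Ligand-free nuclear receptor dimers were incubated on the arrays for 1 h, antibodies against each partner (one per run) detected binding, and scanned fluorescence was regression-normalized. Binding z-scores take the random background probes as reference.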", "values": [{"sequence": "CCTAGCAGGCCAGGGGCACTCAAGCATTTCGCTT", "PBM binding z-score": -0.336}, {"sequence": "ATCTCTAGGTAAGGTTCAGTGAAAGATCGATAGA", "PBM binding z-score": 0.888}, {"sequence": "ATAGAAAGGTCGAGGTGAGTATAGAGAAAGGGAA", "PBM binding z-score": 2.93}, {"sequence": "GCATATAGGTAATACAAGGGGAAAGTCCGATTGT", "PBM binding z-score": 1.94}, {"sequence": "CCTACTTGGTCAGGAGGTCACACACCGGATATGA", "PBM binding z-score": 3.59}, {"sequence": "CGTCCAAGGTCCTAGGAGGTCAGTGAAGACAGAT", "PBM binding z-score": 4.08}, {"sequence": "AATACAGGGTCATCGTCGGCCAGAGTACGCACAG", "PBM binding z-score": 4.1}, {"sequence": "CAGCGTAGGTCAGGGCCAGTATAGGAGGAACGTT", "PBM binding z-score": 1.24}, {"sequence": "CAAACTAGGTCACGATAGGTCAAAGTCGAATGAC", "PBM binding z-score": 4.65}, {"sequence": "AGAACGAGGGCACGCTGAGTTCATAGCAGAGTAG", "PBM binding z-score": 3.31}, {"sequence": "ATATGTAGGGTATCGGGTCATTCAGTTTGCGCAT", "PBM binding z-score": 3.07}, {"sequence": "TCATATAGGTAAACGGTGAAAGTCGGTGTGGTAA", "PBM binding z-score": 0.081}, {"sequence": "TCGAGTAGGTTAGGGGCATACAGAATGGCGTCGA", "PBM binding z-score": 0.925}, {"sequence": "TAGCCTAGGTCATTCAGGGGACAGTATAGAAAGC", "PBM binding z-score": 3.75}, {"sequence": "TCAGACAGGTGAAGGTACCTCAGGTACGCAGTCG", "PBM binding z-score": 0.941}, {"sequence": "CCTACTAGGCCATTCAGAGGTCATTGATCATATG", "PBM binding z-score": 3.42}, {"sequence": "ATATGTAGGTTACATCCGGGTCGTTCAGGCTATG", "PBM binding z-score": 2.53}, {"sequence": "TCTTGTAGATCAGAAGGTTAAGAAAGCTGGCCAA", "PBM binding z-score": 0.538}, {"sequence": "TGATATAGGTAAAGGTGAAAGTCGAACGATATGA", "PBM binding z-score": 1.57}, {"sequence": "ACTAGCAGGCCAAGGGTCACTCTAGATTAGTCCG", "PBM binding z-score": 2.32}, {"sequence": "GGAACGAGGCCAAAGTTGATAGCATCTGTCGACG", "PBM binding z-score": 0.667}, {"sequence": "CGAACTAGGTCATTGACAGGAGAGTGAATAGTAA", "PBM binding z-score": 2.48}]}]}
